Screening results from PubChem BioAssay.
ROCK2 blocker: inhibitors of human Rho kinase 2 | O75116 | purified ROCK2, Kinase-Glo ATP depletion luminescence | inhibition, % at 6 µM | 60,000 compounds, 0.35% hits | AID 604;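 active means inhibition above the screen-wide mean inhibition plus 3 SD, cut at about 18% in these data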
PKA inh: inhibitors of human protein kinase A | P17612 | PKA Kemptide phosphorylation, Kinase-Glo ATP luminescence | inhibition, % at 6 µM | 65,000 compounds, 0.1% hits;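 active means inhibition above the screen-wide mean inhibition plus 3 SD, cut at about 21% in these data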
DAT uptake mod: modulates human dopamine transporter uptake under cocaine. 110,000 compounds, 1.3% hits. B-score at 10 µM. Q01959. AID 449768. LLC-PK1 hDAT cells, [14C]-dopamine uptake with cocaine IC80; actives deviate in either direction;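 active means Z score or B-score, a plate-position-corrected score, falls beyond the plate's 99.7% confidence bounds, in either direction; inactive means both scores lie inside the 99.7% bounds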
Target sequence (Q01959 whole entry, looked up): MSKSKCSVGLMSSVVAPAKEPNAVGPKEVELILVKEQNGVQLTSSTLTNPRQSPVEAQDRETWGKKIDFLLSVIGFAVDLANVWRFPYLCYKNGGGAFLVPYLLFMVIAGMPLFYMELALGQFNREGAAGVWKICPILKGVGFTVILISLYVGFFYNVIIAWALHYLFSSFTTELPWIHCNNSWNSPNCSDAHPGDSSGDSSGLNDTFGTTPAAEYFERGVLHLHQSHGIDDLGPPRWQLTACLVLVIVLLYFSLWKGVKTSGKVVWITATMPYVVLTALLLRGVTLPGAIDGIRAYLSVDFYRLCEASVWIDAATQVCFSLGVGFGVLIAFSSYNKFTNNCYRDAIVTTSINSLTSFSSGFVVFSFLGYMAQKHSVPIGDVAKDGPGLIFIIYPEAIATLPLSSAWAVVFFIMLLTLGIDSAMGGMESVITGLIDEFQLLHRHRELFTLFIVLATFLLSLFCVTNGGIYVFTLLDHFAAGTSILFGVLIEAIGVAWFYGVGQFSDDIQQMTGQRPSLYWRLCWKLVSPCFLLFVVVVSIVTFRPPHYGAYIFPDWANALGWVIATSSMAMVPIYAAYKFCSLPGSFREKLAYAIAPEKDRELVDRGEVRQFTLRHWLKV
D1 mod: allosterically modulates the human D1 dopamine receptor | HEK293 D1, CRE-luciferase, dopamine EC30 potentiation; actives deviate in either direction | AID 641 | P21728 | B-score at 10 µM | 58,000 compounds, 5.9% hits;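 active means luminescence count or its row- and column-corrected plate score outside the 99.7% band of the plate's sample wells, on either side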
D1 mod confirm: D1 receptor (human) allosteric modulation, confirmed; shares compounds with D1 mod; HEK293 D1 CRE-luciferase, dopamine EC30 potentiation; active compounds read high; luminescence at 10 µM; 2,200 compounds, 88% hits;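 active means luminescence in either of two replicates above the same-plate mean plus 3 SD of the low-dose dopamine control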
D1 no dopamine: secondary test of D1 modulators: activity without dopamine. shares compounds with D1 mod. HEK293 D1 CRE-luciferase, luminescence, no dopamine; active compounds read high. luminescence at 10 µM. 1,900 compounds, 0.8% hits. AID 646; in the data active means luminescence above about 3900
Isoprot counter: alters isoproterenol CRE-luciferase response in HEK293 cells; shares compounds with D1 mod; 2,200 compounds, 63% hits; AID 647; HEK293 D1 CRE-luciferase, isoproterenol EC30 counter-screen; calls only at 10 µM;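 active means luminescence in either replicate above plate mean of wells with a partly effective reference agonist dose plus 3 SD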;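 further: isoproterenol raises cAMP through native beta-adrenoceptor Gs so signal bypasses D1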
Large screens that a line does not name were inactive (follow-up assays come after a bar, where shown). The sample as a whole holds a higher share of hits than the screen did.

NC(=O)CC(NC(=O)c1ccccc1)C(=O)O (stereo not given)	none (no result: ROCK2 blocker, PKA inh, D1 mod)
CC1(C)c2[nH]c3ccccc3c2C[C@@H]2C(=O)N(Cc3ccco3)C(=O)N21	none (no result: ROCK2 blocker, PKA inh, D1 mod)
C=CCNc1nc2c(c(=O)[nH]c(=O)n2C)n1CCCCC	D1 mod 6.6 | D1 mod confirm 23492 | D1 no dopamine inactive | Isoprot counter active
NC(=O)c1cnn2c(C(F)(F)F)cc(-c3ccc(F)cc3)nc12	D1 mod 2.5 | D1 mod confirm 10756 | D1 no dopamine inactive | Isoprot counter active
Cc1ccc(S(=O)(=O)N2CCC(=O)N(CCOCc3ccc(C(F)(F)F)cc3)CC2)cc1	none (no result: ROCK2 blocker, PKA inh, D1 mod)
O=C(c1ccccc1Nc1ccc(SC(F)F)cc1)N1CCCCCC1	none (no result: ROCK2 blocker, PKA inh, D1 mod)
CCCS(=O)(=O)N1CCC(C(=O)NCCN(C)Cc2ccccc2)CC1	D1 mod 2.6 | D1 mod confirm inactive | D1 no dopamine inactive | Isoprot counter inactive
CCOC(=O)c1c(-c2ccc(C)o2)csc1NC(=O)CN1CCN(CC)CC1	none (no result: D1 mod)
Cc1ccc(CN2[C@@H](CC(C)C)COCCS2(=O)=O)cc1	none (no result: ROCK2 blocker, PKA inh, D1 mod)
NC(=O)C1CCN(c2nc(-c3ccccc3)nc3ccccc23)CC1	D1 mod 15 | D1 mod confirm 24116 | D1 no dopamine inactive | Isoprot counter active
COc1ccc(-n2c(Cc3cccn3C)nnc2SCC(=O)Nc2ccc(C)cc2C)cc1	D1 mod 17 | D1 mod confirm inactive | D1 no dopamine inactive | Isoprot counter inactive
COC(=O)C1=C(C)NC(=O)NC1c1cn(-c2ccccc2)nc1-c1cccs1 (stereo not given)	none (no result: ROCK2 blocker)
CCCn1c(=O)c(C(=O)NCc2ccc(OC)c(OC)c2)c(O)c2ccccc21	D1 mod 4.5 | D1 mod confirm 9276 | D1 no dopamine inactive | Isoprot counter active
CCOC(=O)N1CCN(C(=O)c2sc3nc(-c4ccc(F)cc4)cn3c2C)CC1	none (no result: DAT uptake mod, D1 mod)
Nc1nc(SCc2ccc3c(c2)OCCO3)n[nH]1	D1 mod 4.9 | D1 mod confirm 9268 | D1 no dopamine inactive | Isoprot counter inactive
Nc1ccc(SC(F)(F)F)cc1C(=O)c1ccccc1	D1 mod 14 (no result: DAT uptake mod) | D1 mod confirm 13336 | D1 no dopamine inactive | Isoprot counter active
CCOC(=O)Nc1ccc2c(c1)Sc1ccccc1N2C(=O)CCN1CCOCC1	D1 mod 4.8 | D1 mod confirm 8528 | Isoprot counter active
COC(=O)CSc1nc(-c2ccccc2)cc(-c2ccco2)c1C#N	none
NC(=O)c1cnn2c(C(F)(F)F)cc(-c3ccccc3)nc12	D1 mod 7.9 | D1 mod confirm 17628 | D1 no dopamine inactive | Isoprot counter active
C=CCN(C(=O)c1cccc(S(=O)(=O)N2CCN(C)CC2)c1)c1nc(-c2ccccc2)cs1	none (no result: ROCK2 blocker, PKA inh, D1 mod)
CCOC(=O)c1oc2ccccc2c1NC(=O)c1cc(OC)cc(OC)c1	D1 mod 4.7 | D1 mod confirm 13500 | Isoprot counter active
Nc1[nH]nc2nc(N3CCCC3)nc(-c3ccccc3)c12	PKA inh 26, D1 mod 15 (no result: ROCK2 blocker) | D1 mod confirm 18304 | D1 no dopamine inactive | Isoprot counter active
Cc1cccc(CN2[C@@H](CC(C)C)COCCS2(=O)=O)c1	none (no result: ROCK2 blocker, PKA inh, D1 mod)
COc1ccc(NC(=O)c2sc(SCc3ccccc3)nc2N)cc1	none (no result: ROCK2 blocker, PKA inh, D1 mod)
COc1ccc(NC(=O)C2CCN(S(=O)(=O)c3cccc4cccnc34)CC2)cc1OC	D1 mod 3.6 (no result: DAT uptake mod) | D1 mod confirm 13296 | D1 no dopamine inactive | Isoprot counter active
Cc1ccc(S(=O)(=O)N2CCCCC2)cc1C(=O)Nc1ncn[nH]1	none (no result: DAT uptake mod, D1 mod)
Cc1cc(C)n(-c2nc3ccccc3nc2Nc2ccc(CC(=O)O)cc2)n1	D1 mod 21 | D1 mod confirm 7376 | D1 no dopamine inactive | Isoprot counter inactive
CCCN(C#N)c1nc(NCC)nc(NC(C)C)n1	D1 mod 17 | D1 mod confirm 24080 | D1 no dopamine inactive | Isoprot counter active
Cc1ccc(Cl)cc1Nc1nc(-c2sc(NC(=O)c3cccc(Cl)c3)nc2C)cs1	none (no result: ROCK2 blocker, PKA inh, D1 mod)
CCOC(=O)c1c(N)nn(C(=O)CC)c1-c1ccccc1	D1 mod 13 | D1 mod confirm 17424 | D1 no dopamine inactive | Isoprot counter active
CON=C1CCN(c2ncc(C(F)(F)F)cc2Cl)CC1	none (no result: ROCK2 blocker, PKA inh, D1 mod)
CCCOC(=O)c1ccc(OCC(O)CN2C(=O)NC(C)(C)C2=O)cc1 (stereo not given)	none (no result: D1 mod)
O=c1oc2ccccc2c2c1ncn2-c1ccccc1	D1 mod 3.6 | D1 mod confirm 9304 | D1 no dopamine inactive | Isoprot counter active
c1cncc(-c2nc(N3CCCCCC3)c3ccccc3n2)c1	D1 mod 12 (no result: DAT uptake mod) | D1 mod confirm 14412 | D1 no dopamine inactive | Isoprot counter active
N#Cc1nc(-c2cccs2)oc1NCc1ccccc1	none (no result: D1 mod)
CCOC(=O)c1c(CC(C)C)csc1NC=O	D1 mod 17 | D1 mod confirm 12684 | D1 no dopamine inactive | Isoprot counter active
Cc1ccc(C(=O)Nc2cccc(-c3cnc4ccccc4n3)c2)cc1	none (no result: ROCK2 blocker, PKA inh, D1 mod)
COc1ccc(C(=O)OCC(=O)c2cc(OC)ccc2OC)c(OC)c1	none (no result: ROCK2 blocker)
CC(Oc1ccc(Cl)cc1Cl)C(=O)NCc1ccncc1 (stereo not given)	D1 mod 6.7 (no result: ROCK2 blocker) | D1 mod confirm 14184 | D1 no dopamine inactive | Isoprot counter active
CCc1nc(SCc2cc(Cl)ccc2OC)n[nH]1	none
CCNc1nc(Oc2ccc(=O)n(C)n2)nc(N2CCOCC2)n1	none
CCCCOc1ccc(N2C(=O)CC(NCCc3ccc(S(N)(=O)=O)cc3)C2=O)cc1 (stereo not given)	none (no result: ROCK2 blocker, PKA inh, D1 mod)
C(=N\N1CCN(Cc2cccc3ccccc23)CC1)/c1cccnc1	none (no result: ROCK2 blocker, PKA inh, D1 mod)
Cc1nn(-c2ccccc2)c2c1/C(=N/O)CC(C)(C)C2	D1 mod 12 (no result: DAT uptake mod) | D1 mod confirm 11596 | D1 no dopamine inactive | Isoprot counter active
O=C(SCC(O)C(O)CS)c1cccs1 (stereo not given)	none (no result: ROCK2 blocker, PKA inh, D1 mod)
COc1cc2c(cc1OC)-c1cc(NC3CCCC3)nc(=O)n1CC2	D1 mod 8.5 | D1 mod confirm 14200 | D1 no dopamine inactive | Isoprot counter active
O=C(NCc1ccco1)c1cc(C(=O)C2CC2)c[nH]1	none (no result: ROCK2 blocker, PKA inh, D1 mod)
COc1cccc(C(=O)N(CN2CCCC2=O)c2cccc(Cl)c2)c1	none (no result: D1 mod)
COc1ccc(CCN2CCCn3c2nc2c3c(=O)n(Cc3ccccc3F)c(=O)n2C)cc1OC	D1 mod 6.3 | D1 mod confirm 17816 | D1 no dopamine inactive | Isoprot counter inactive
COc1ccc(C2(C)NC(=O)N(Cc3cc(Cl)cc4c3OCOC4)C2=O)cc1OC (stereo not given)	D1 mod 10 | D1 mod confirm 22312 | D1 no dopamine inactive | Isoprot counter active
CCOC(=O)c1oc2ccc(OC)cc2c1NC(=O)CN1CCN(C)CC1	none (no result: ROCK2 blocker, PKA inh, D1 mod)
